Assay results as given in PubChem BioAssay (EPA / NIEHS).
Calls of active or inactive are those of the source. How the source made its calls: active means hit-call score of the fitted dose curve at least 0.9, where 1 is the maximum; inconclusive means response in the unintended direction; inactive means score below 0.9.

target: guinea pig Sigma Receptor, Non-selective Binding, SIGMAR1 (gene 100135589) (UniProt Q60492); test: NVS_OR_gSIGMA_NonSelective: NovaScreen (NVS) Nuclear Receptor Binding Assay for guinea pig Sigma Receptor, Non-selective Binding (AID 2283367)
Sequence (Q60492 whole entry, looked up): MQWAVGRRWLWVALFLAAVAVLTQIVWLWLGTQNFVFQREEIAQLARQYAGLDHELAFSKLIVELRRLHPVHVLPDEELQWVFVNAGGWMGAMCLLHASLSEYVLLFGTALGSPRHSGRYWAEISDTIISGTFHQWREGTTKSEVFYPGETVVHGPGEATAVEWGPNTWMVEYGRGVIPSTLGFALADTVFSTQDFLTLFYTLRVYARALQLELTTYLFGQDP
Experimental: NVS_OR_gSIGMA_NonSelective is a biochemical, single-readout assay that uses extracted gene-proteins from Guinea pig brain membranes in a tissue-based cell-free assay. Measurements were taken 1 hour after chemical dosing in a 48-well plate.NVS_OR_gSIGMA_NonSelective is one of one assay component(s) measured or calculated from the NVS_OR_gSIGMA_NonSelective assay. It is designed to make measurements of radioligand binding, a form of binding reporter, as detected with scintillation counting signals by Filter-based radiodetection technology.Data from the assay component NVS_OR_gSIGMA_NonSelective was analyzed into 1 assay endpoint. This assay endpoint, NVS_OR_gSIGMA_NonSelective, was analyzed in the positive analysis fitting direction relative to DMSO as the negative control and baseline of activity. Using a type of binding reporter, loss-of-signal activity can be used to understand changes in the binding as they relate to the gene Sigmar1. Furthermore, this assay endpoint can be referred to as a primary readout, because the performed assay has only produced 1 assay endpoint. To generalize the intended target to other relatable targets, this assay endpoint is annotated to the misc protein intended target family, where the subfamily is chaperone.
Binding assays used specific radioligands (tritiated, iodinated) with non-radioactive competitive displacement ligands in agonist or antagonist protocols (as indicated) and various reference compounds and inhibitors to titrate specific binding to receptors and transporters. Most enzyme assays (CYPs, kinases, phosphatases, proteases, HDACs) used recombinant protein and specific substrates (fluorescence mostly, some colorimetric and radioactive) and inhibitors, followed by a biochemical separation of substrate and product. All assays for the biochemical HTS were initially run in duplicate at a single concentration (10 uM for CYP450 assays and 25 uM for all others). […] Each assay was run with positive and negative controls, and concurrent controls on every plate. The follow-up (secondary) screen tested active chemical-pairs in concentration series, as well as a few additional assays not tested in the primary screen, some selected negative inactives, and several cases re-run in the concentration series for confirmatory purposes.

Row | SMILES | outcome | AC50
1 | N#Cc1nn(-c2c(Cl)cc(C(F)(F)F)cc2Cl)c(N)c1S(=O)C(F)(F)F (stereo not given) | inactive | 
2 | OC(c1ccc(Cl)cc1)(c1cncnc1)c1ccccc1Cl (stereo not given) | inactive | 
3 | CON(C)C(=O)Nc1ccc(Cl)c(Cl)c1 |  | 12 µM (active)
4 | CCc1nn(C)c(C(=O)NCc2ccc(C(C)(C)C)cc2)c1Cl |  | 16.2 µM (active)
5 | C=CCC1=C(C)[C@@H](OC(=O)[C@@H]2[C@@H](C=C(C)C)C2(C)C)CC1=O |  | 37.4 µM (active)
6 | CCCC1COC(Cn2cncn2)(c2ccc(Cl)cc2Cl)O1 (stereo not given) |  | 25 µM (active)
7 | CCON=C(CC)C1=C(O)CC(c2c(C)cc(C)cc2C)CC1=O (stereo not given) | inactive | 
8 | CNC(=S)S | inactive | 
9 | CC1COC(Cn2cncn2)(c2ccc(Oc3ccc(Cl)cc3)cc2Cl)O1 (stereo not given) |  | 1.27 µM (active)
10 | CCOC(=O)CC(SP(=S)(OC)OC)C(=O)OCC (stereo not given) |  | 11.4 µM (active)
